Source: PubChem BioAssay (NCI)
The panel holds about 79,000 compounds, 15% with a hit somewhere; the sample as a whole holds those more often. Calls of active or inactive are those of the source. Cut-off read from the data, not from the text of the source: active = growth inhibition above about 70%; inactive = the rest.

What was measured:
[1] = NCI Yeast Anticancer Drug Screen. Data for the rad52 strain (AID 147);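 note: 0% = growth of vehicle-treated control cultures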; settings: S. cerevisiae rad52 mutant growth inhibition, hits give high values
How it was run: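 Inhibition of yeast growth, referenced to vehicle controls, was the measured output for a strain with defective DNA damage repair.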

[2] = NCI Yeast Anticancer Drug Screen. Data for the wt1 strain (AID 149);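 note: 0% = growth of vehicle-treated wt1 cultures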; settings: S. cerevisiae wt1 strain (SPY 50644) growth inhibition, hits give high values
How it was run: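 Readout: yeast growth inhibition, normalised to vehicle controls, in the wt1 strain exposed to test compounds.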

[3] = NCI Yeast Anticancer Drug Screen. Data for the rad50EPP+ strain (AID 151);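 note: 0% = growth of vehicle-treated control cultures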; settings: S. cerevisiae rad50 mutant strain, hits give high values
How it was run: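 Genetically defined yeast (rad50EPP+, DNA damage repair alteration) is grown with compound, and inhibition of growth is expressed relative to vehicle-treated controls.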

[4] = NCI Yeast Anticancer Drug Screen. Data for the mgt1 strain (AID 153); settings: S. cerevisiae mgt1 mutant growth inhibition, hits give high values
How it was run: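 In the mgt1 strain, test compounds were added and growth inhibition was determined relative to vehicle-treated controls.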

[5] = NCI Yeast Anticancer Drug Screen. Data for the rad50 strain (AID 155);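 note: 0% = growth of vehicle-only cultures of the same strain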; settings: S. cerevisiae rad50 strain growth inhibition, hits give high values
How it was run: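 Compounds were tested on a yeast strain with an engineered DNA damage repair alteration; the reported value is growth inhibition normalised to vehicle treatment.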

[6] = NCI Yeast Anticancer Drug Screen. Data for the mec2-1 strain (AID 157); settings: S. cerevisiae mec2-1 strain, hits give high values
How it was run: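 Each compound was tested on mec2-1 yeast, a strain altered in DNA damage repair or cell cycle control. Growth inhibition is reported relative to vehicle.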

[7] = NCI Yeast Anticancer Drug Screen. Data for the rad14 strain (AID 159);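 note: 0% = growth of vehicle-treated control cultures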; settings: S. cerevisiae rad14 strain growth inhibition, hits give high values
How it was run: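 Compound-treated yeast with a defined DNA-repair lesion; growth inhibition normalised to vehicle-treated cultures.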

[8] = NCI Yeast Anticancer Drug Screen. Data for the sgs1 mgt1 strain (AID 161);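 note: 0% = growth of cultures given vehicle only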; settings: S. cerevisiae sgs1 mgt1 strain, hits give high values
How it was run: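 Read-out: growth inhibition vs vehicle controls. Cells: mutant yeast strain deficient in DNA damage repair.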

[9] = NCI Yeast Anticancer Drug Screen. Data for the CLN2oe strain (AID 163);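 note: 0% = growth of vehicle-only control cultures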; settings: S. cerevisiae CLN2oe strain, hits give high values
How it was run: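 First, the altered yeast strain was treated with each compound; second, its growth was measured; finally, inhibition was derived by comparison with vehicle controls.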

[10] = NCI Yeast Anticancer Drug Screen. Data for the cln2 rad14 strain (AID 165);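 note: 0% = growth equal to vehicle treated cultures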; settings: S. cerevisiae cln2 rad14 strain, hits give high values
How it was run: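 Test compounds were added to cln2 rad14 yeast cultures; inhibition of growth was then determined by comparison with vehicle treatment.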

[11] = NCI Yeast Anticancer Drug Screen. Data for the bub3 strain (AID 167); settings: S. cerevisiae bub3 mutant strain, hits give high values
How it was run: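 Growth of a checkpoint-deficient yeast mutant is measured after compound exposure. Values represent inhibition relative to vehicle.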

[12] = NCI Yeast Anticancer Drug Screen. Data for the wt2 strain (AID 169);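 note: 0% = growth of vehicle-treated yeast cultures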; settings: S. cerevisiae wt2 strain growth inhibition, hits give high values
How it was run: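 The panel's yeast strains carry defined changes in DNA repair or cell cycle genes. Each strain is grown with compound, and growth loss is scored relative to vehicle.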

[13] = NCI Yeast Anticancer Drug Screen. Data for the mlh1 strain (AID 171);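 note: 0% = growth of vehicle-treated control cultures of the same strain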; settings: S. cerevisiae mlh1 strain growth inhibition, hits give high values
How it was run: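 Inhibition values reflect reduced yeast growth in the presence of compound, referenced to vehicle controls, using a strain chosen for its alteration in DNA repair or cell cycle control.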

[14] = NCI Yeast Anticancer Drug Screen. Data for the sgs1 strain (AID 173);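 note: 0% = growth of vehicle-only control cultures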; settings: S. cerevisiae sgs1 mutant, hits give high values
How it was run: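 Vehicle-treated cultures served as reference for growth inhibition of a yeast strain altered in DNA damage repair or cell cycle control after compound exposure.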

[15] = NCI Yeast Anticancer Drug Screen. Data for the rad18 strain (AID 177); settings: S. cerevisiae rad18 mutant growth inhibition, hits give high values
How it was run: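 Steps: expose repair-mutant yeast to compound; measure growth; express as inhibition relative to vehicle control.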

[16] = NCI Yeast Anticancer Drug Screen. Data for the mlh1 rad18 strain (AID 175); settings: S. cerevisiae mlh1 rad18 strain growth inhibition, hits give high values
How it was run: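 Inhibition values reflect reduced growth of mutant yeast versus vehicle-treated controls following compound exposure; the mutations affect DNA damage repair.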

[17] = at 5.0 µM (retest, dose inferred, filed as 0.5)
[18] = at 50.0 µM (retest, dose inferred, filed as 5.0)

Measured: growth inhibition

O=[N+]([O-])c1cccc([N+](=O)[O-])c1S(=O)(=O)c1ccccc1
active: [1]; at 1.2 µM 87% | [1]; at 3.7 µM 93% | [1]; at 11.0 µM 97% | [1]; at 33.0 µM 98% | [1]; at 100.0 µM 97% | [2]; at 33.0 µM 89% | [2]; at 100.0 µM 93% | [3]; at 1.2 µM 76% | [3]; at 3.7 µM 88% | [3]; at 11.0 µM 93% | [3]; at 33.0 µM 94% | [3]; at 100.0 µM 92% | [4]; at 33.0 µM 93% | [4]; at 100.0 µM 94% | [5]; at 1.2 µM 83% | [5]; at 3.7 µM 91% | [5]; [17] 82% | [5]; at 11.0 µM 95% | [5]; at 33.0 µM 97% | [5]; [18] 87% | [5]; at 50.0 µM 82.8% | [5]; at 100.0 µM 96% | [6]; at 11.0 µM 87% | [6]; at 33.0 µM 96% | [6]; [18] 91% | [6]; at 50.0 µM 83.3% | [6]; at 100.0 µM 95% | [7]; at 33.0 µM 92% | [7]; at 100.0 µM 92% | [9]; at 33.0 µM 84% | [9]; at 100.0 µM 85% | [10]; [18] 76% | [11]; at 33.0 µM 92% | [11]; [18] 88% | [11]; at 50.0 µM 77.6% | [11]; at 100.0 µM 81% | [12]; at 33.0 µM 90% | [12]; at 100.0 µM 94% | [13]; at 11.0 µM 76% | [13]; at 33.0 µM 97% | [13]; at 100.0 µM 95% | [14]; at 11.0 µM 75% | [14]; at 33.0 µM 95% | [14]; at 100.0 µM 94% | [15]; at 11.0 µM 82% | [15]; at 33.0 µM 95% | [15]; at 100.0 µM 95%
inactive: [2]; at 1.2 µM 20% | [2]; at 3.7 µM 33% | [2]; at 11.0 µM 67% | [4]; at 1.2 µM 19% | [4]; at 3.7 µM 1% | [4]; at 11.0 µM 68% | [6]; at 1.2 µM 19% | [6]; at 3.7 µM 37% | [6]; [17] 14% | [7]; at 1.2 µM -13% | [7]; at 3.7 µM 0% | [7]; at 11.0 µM 59% | [8]; [17] 2% | [8]; [18] 33% | [8]; at 50.0 µM 65.1% | [9]; at 1.2 µM 7% | [9]; at 3.7 µM 4% | [9]; at 11.0 µM 52% | [10]; [17] -8% | [10]; at 50.0 µM 34.8% | [11]; at 1.2 µM 0% | [11]; at 3.7 µM 8% | [11]; [17] 5% | [11]; at 11.0 µM 56% | [12]; at 1.2 µM 1% | [12]; at 3.7 µM 22% | [12]; at 11.0 µM 60% | [13]; at 1.2 µM -1% | [13]; at 3.7 µM 22% | [14]; at 1.2 µM 22% | [14]; at 3.7 µM 42% | [15]; at 1.2 µM 17% | [15]; at 3.7 µM 30%

COc1ccccc1/C=C1\Sc2scc(-c3cccc([N+](=O)[O-])c3)[n+]2C1=O
active: [1]; at 3.7 µM 80% | [1]; at 11.0 µM 98% | [1]; at 33.0 µM 97% | [1]; at 100.0 µM 93% | [2]; at 3.7 µM 91% | [2]; at 11.0 µM 99% | [2]; at 33.0 µM 98% | [2]; at 100.0 µM 94% | [3]; at 3.7 µM 80% | [3]; at 11.0 µM 95% | [3]; at 33.0 µM 96% | [3]; at 100.0 µM 88% | [4]; at 3.7 µM 98% | [4]; at 11.0 µM 99% | [4]; at 33.0 µM 94% | [4]; at 100.0 µM 91% | [5]; at 3.7 µM 93% | [5]; at 11.0 µM 98% | [5]; at 33.0 µM 92% | [5]; [18] 96% | [5]; at 50.0 µM 85.7% | [5]; at 100.0 µM 91% | [6]; at 3.7 µM 98% | [6]; at 11.0 µM 99% | [6]; at 33.0 µM 96% | [6]; [18] 96% | [6]; at 50.0 µM 89.1% | [6]; at 100.0 µM 90% | [7]; at 3.7 µM 90% | [7]; at 11.0 µM 99% | [7]; at 33.0 µM 97% | [7]; at 100.0 µM 94% | [8]; [18] 98% | [8]; at 50.0 µM 89.3% | [9]; at 3.7 µM 82% | [9]; at 11.0 µM 99% | [9]; at 33.0 µM 97% | [9]; at 100.0 µM 95% | [10]; [18] 96% | [10]; at 50.0 µM 87.6% | [11]; at 1.2 µM 70% | [11]; at 3.7 µM 96% | [11]; [17] 92% | [11]; at 11.0 µM 99% | [11]; at 33.0 µM 95% | [11]; [18] 95% | [11]; at 50.0 µM 83.8% | [11]; at 100.0 µM 84% | [12]; at 11.0 µM 98% | [12]; at 33.0 µM 98% | [12]; at 100.0 µM 95% | [13]; at 3.7 µM 89% | [13]; at 11.0 µM 99% | [13]; at 33.0 µM 97% | [13]; at 100.0 µM 90% | [14]; at 3.7 µM 89% | [14]; at 11.0 µM 99% | [14]; at 33.0 µM 97% | [14]; at 100.0 µM 90% | [16]; [18] 96% | [16]; at 50.0 µM 89.2% | [15]; at 3.7 µM 82% | [15]; at 11.0 µM 98% | [15]; at 33.0 µM 96% | [15]; at 100.0 µM 93%
inactive: [1]; at 1.2 µM 31% | [2]; at 1.2 µM 33% | [3]; at 1.2 µM 11% | [4]; at 1.2 µM 63% | [5]; at 1.2 µM 47% | [5]; [17] 12% | [6]; at 1.2 µM 67% | [6]; [17] 16% | [7]; at 1.2 µM 28% | [8]; [17] 46% | [9]; at 1.2 µM 46% | [10]; [17] 15% | [12]; at 1.2 µM 18% | [12]; at 3.7 µM 59% | [13]; at 1.2 µM 34% | [14]; at 1.2 µM 34% | [16]; [17] 13% | [15]; at 1.2 µM 14%
